A short description of assay [1]: qHTS assay for measurement of the activity of small molecule inhibitors on Zika virus induced Caspase-3 activity in human iPSC derived neural progenitor cells (hNPCs) (AID 1224857). Also: % of control where 0% means no effect; nearly all actives have a fitted effect of over 65% in size. The method in brief:
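Human iPSC-derived neural progenitor cells pretreated 1 hr with compounds, then infected with Zika virus (2 FFU/cell) for 6 hours at 37 C. Caspase-3/7 measured by Caspase-Glo luminescence; % inhibition calculated from induction scaled to uninfected (0%) and infected (100%) wells.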
In general terms: In qHTS, concentration-response curves come from the screen itself.

Assay [2] can be described thus: qHTS assay for measurement of the activity of small molecule inhibitors on Zika virus induced Caspase-3 activity in human astrocytoma cells (AID 1224859).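 Also: plate controls were ZIKV-infected untreated cells for no effect and uninfected cells for full effect.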 The method in brief:
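SNB-19 astrocytoma cells, 250/well, pretreated 1 h with compounds, then Zika virus at 2 FFU/cell for 6 h at 37 C; Caspase-Glo 3/7 luminescence after 30 min; percent inhibition normalised to uninfected and infected controls.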

Assay [3] can be described thus: qHTS assay to identify small molecule inhibitors of chordoma cells - UCH-1 (AID 1259355). Also: % is scaled to controls: 0 for no effect and ±100 for the full control effect; nearly all actives have a fitted effect of over 55% in size. The method in brief:
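Seed 800 cells per well; incubate overnight at 37 C, 5% CO2. Add test compounds (15 concentrations), then the auranofin–topoisomerase-agent combination. Incubate 48hr, add CellTiter-Glo, wait 30min, read luminescence.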

A short description of assay [4]: qHTS assay to identify small molecule inhibitors of chordoma cells - UCH-2 (AID 1259356). Also: series mostly up to about 46 µM; % is scaled to controls: 0 for no effect and ±100 for the full control effect.
A short description of assay [5]: qHTS Screen of the MIPE 4.0 Collection Against Ewings Sarcoma (RDES) (AID 1259252).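 Also: 100% = DMSO-treated cells and 0% = medium-only wells without cells; nearly all actives have a fitted effect of over 35% in size.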 The procedure, abridged:
(§1)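 After a 4 h attachment period in RPMI/5% FBS, cells were pin-dosed with test compounds; DMSO served as negative and 9.2 uM bortezomib (final) as positive control. Luminescent CellTiter-Glo signal at 48 h defined viability.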

The nature of assay [6]: qHTS Screen of the MIPE 4.0 Collection Against Ewings Sarcoma (TC71) (AID 1259253).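 Also: 100% = DMSO-treated cells and 0% = medium-only wells without cells; nearly all actives have a fitted effect of over 40% in size.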 An excerpt:
There is a large unmet medical need for treatments for Ewing sarcoma, a pediatric sarcoma. We sought to identify compounds that inhibited Ewing sarcoma cells in vitro with the goal to then test promising drugs in two drug combinations in vitro to look for synergistic drug combinations. Promising combinations would then proceed to additional validation, including in vivo testing.
Using the NCATS developed oncology compound library called the Mechanism of Interrogation Plate (MIPE), four Ewing sarcoma cell lines were evaluated (TC32, TC71, RDES, EW8). Compounds, in a 12-point titration series, were incubated with cells for 48 hours and the read out was cell viability (CellTiter-Glo from Promega). These initial experiments were used to select appropriate concentrations of each single agent for subsequent two-drug matrix combinations such that the concentrations in the matrices would span both activity and non-activity.
Cells, in the log phase of growth, were seeded in 5 uL of RPMI plus 5% FBS, […] L-glutamine, 100 U/ml penicillin and 100 ug/ml streptomycin into 1536-well solid-bottom white tissue culture treated Greiner Bio One Plates (789173-F) using a MultiDrop Combi (Thermofisher Scientific) dispenser and a small sterile cassette. One column was media alone to be used as a :"no cells" control. The plates were then covered with sterilized stainless steel gasketed lids from Kalypsys. After allowing cells to attach for 4 hours, 23 nL of test compound or control (negative control DMSO and positive control 9.2 uM Bortezomib-final) were added from a 1536-well polypropylene compound source plate to each well using a 1536 head pin tool from Kalypsys. Cells were then incubated for 48 hours at 37C, 95% relative humidity and 5% CO2. After 48 hours, plates were removed from the incubator and 3 uL of CellTiter-Glo (Promega) was added using an Aurora Flying Reagent Dispenser Bioraptor. Plates were incubated at room temperature for 10 minutes prior to reading the luminescence on the Viewlux (PerkinElmer). The relative luciferase units are used to calculate the percent activity using the activity of DMSO in the cells and no cells columns for normalization of no inhibition and full inhibition respectively.

Assay [7] is described as follows: qHTS Screen of the MIPE 4.0 Collection Against Ewings Sarcoma (EW8) (AID 1259255).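 Also: 100% = DMSO-treated cells and 0% = medium-only wells without cells; nearly all actives have a fitted effect of over 35% in size.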 The method in brief:
as §1

A short description of assay [8]: qHTS Screen of the MIPE 4.0 Collection Against Ewings Sarcoma (TC32) (AID 1259256). Also: nearly all actives have a fitted effect of over 45% in size. Also: potency is read from the fitted curve at half-maximal effect. The procedure, abridged: as §1

A number with no mark means an inactive call. Records with an inconclusive call do not appear. Calls of active or inactive are those of the source. Calls follow the shape of the dose curve; as a rule, active = well fitted curve in the direction sought with a large enough effect; inconclusive = small, poorly fitted or top-dose-only effect, or another doubt; inactive = no such curve, though single readings can be large; an effect the other way counts as inactive or inconclusive.

As for `C=CCC1(C(C)CC)C(=O)NC(=O)NC1=O` (configuration not stated), the outcome in assay [1] and in assay [2] was inactive.
On to `CCOC(=O)CC(SP(=S)(OC)OC)C(=O)OCC` (configuration not stated), for which the outcome in assay [1], in assay [2], in assay [3] and in assay [4] was inactive.
As to `COc1cc(CC(C)N)cc(OC)c1OC` (configuration not stated), the molecule was classed as inactive in assay [1] and in assay [2].
`C[C@H](N)C(=O)c1ccccc1`: the molecule was classed as inactive in assay [1] and in assay [2].
On to `CC(NC(C)(C)C)C(=O)c1cccc(Cl)c1` (configuration not stated), for which the outcome in assay [1], in assay [2], in assay [7], in assay [3] and in assay [4] was inactive. Moreover, the Potency entry in assay [5], in assay [6] and in assay [8] was “inactive” in each case.
Take `O=C1OC(CCN2CCCCC2)OC1(c1ccccc1)c1ccccc1` (configuration not stated): the molecule was classed as inactive in assay [1] and in assay [2].
Consider `CCC1(c2ccccc2)C(=O)N(COC)C(=O)N(COC)C1=O`, for which the call in assay [1], in assay [2], in assay [3] and in assay [4] was inactive.
As for `CCC1(c2ccc(N)cc2)CCC(=O)NC1=O` (configuration not stated), the outcome in assay [1], in assay [2], in assay [7], in assay [3] and in assay [4] was inactive. Also, the Potency result in assay [5], in assay [6] and in assay [8] was “inactive” each time.
For the molecule `O=C(O)CCCc1ccc(N(CCCl)CCCl)cc1`, the outcome in assay [1], in assay [2], in assay [3] and in assay [4] was inactive. Moreover, in assay [8], the Potency entry is “inactive”.
On to `CCCCC/C=C\C/C=C\C/C=C\C/C=C\CCCC(=O)NCC(=O)O`, for which the molecule was called inactive in assay [1] and in assay [2]. For the same molecule, the activity, negative = inhibition in assay [3] is -4.51% [at 4.2 µM]. Moreover, in assay [4], the activity change, negative = inhibition is -22% [at 4.61 µM].
`O=c1[nH]c2ccccc2n1C1CCNCC1`: the molecule was classed as inactive in assay [1] and in assay [2].
Consider `C[C@]12CC[C@H]3[C@@H](CCC4=CC(=O)CC[C@@H]43)[C@@H]1CC[C@@H]2OC(=O)CCc1ccco1`, for which the molecule was called inactive in assay [1] and in assay [2].
`O=C1OC(c2ccc(O)c(S(=O)(=O)O)c2)(c2ccc(O)c(S(=O)(=O)O)c2)c2c(Br)c(Br)c(Br)c(Br)c21`: the outcome in assay [1], in assay [2], in assay [3] and in assay [4] was inactive.
`CC(Cc1ccccc1)N(C)Cc1ccco1` (configuration not stated): the outcome in assay [1] and in assay [2] was inactive.
As to `CN1C(=O)CCS(=O)(=O)C1c1ccc(Cl)cc1` (configuration not stated), the molecule was classed as inactive in assay [1], in assay [2], in assay [7], in assay [3] and in assay [4].
For the molecule `COc1cc(OC)c(OC)cc1C=O`, the molecule was classed as inactive in assay [1] and in assay [2].
On to `C[C@]12CCC(=O)C=C1CC[C@@H]1[C@@H]2CC[C@@]2(C)[C@H]1CC[C@]2(C)O`, for which the result in assay [1] and in assay [2] was inactive.
As for `CC(C)(N)Cc1ccccc1Cl`, the result in assay [1] and in assay [2] was inactive.
As for `CCC(C)C(C)(COC(N)=O)COC(N)=O` (configuration not stated), the molecule was called inactive in assay [1] and in assay [2].
As for `CC[N+]1(CC)CCC(OC(=O)C(O)(c2ccccc2)c2ccccc2)C1` (configuration not stated), the molecule was called inactive in assay [1] and in assay [2].
For the molecule `CN1CC[C@]23c4c5ccc(O)c4O[C@H]2[C@@H](O)C=C[C@H]3[C@H]1C5`, the result in assay [1] and in assay [2] was inactive.
In the case of `NC1=NC(=O)C(c2ccccc2)O1` (configuration not stated), the outcome in assay [1], in assay [2], in assay [3] and in assay [4] was inactive.
With `CCCCCCC(=O)CCCCCC/C=C/C[C@@H](O)[C@H](O)[C@@](N)(CO)C(=O)O`, the call in assay [1], in assay [2], in assay [3] and in assay [4] was inactive.
On to `COc1ccc2c3c1O[C@H]1[C@H](O)CC[C@H]4[C@@H](C2)N(C)CC[C@@]341`, for which the molecule was classed as inactive in assay [1] and in assay [2].
As for `c1ccc(N2CCNCC2)cc1`, the molecule was called inactive in assay [1] and in assay [2].
Take `CC1(C)C(C=C(Cl)Cl)C1C(=O)OC(C#N)c1cccc(Oc2ccccc2)c1` (configuration not stated): the molecule was called inactive in assay [1] and in assay [2].
`C[C@]12CC[C@@H]3c4ccc(OC(=O)N(CCCl)CCCl)cc4CC[C@H]3[C@@H]1CC[C@@H]2OP(=O)(O)O`: the molecule was called inactive in assay [1], in assay [2] and in assay [7]. Also, the Potency result in assay [5], in assay [6] and in assay [8] was “inactive” each time.
On to `CC(=O)C1CCOC1=O` (configuration not stated), for which the outcome in assay [1] and in assay [2] was inactive.
With `C[C@]12CC[C@H]3[C@@H](CC[C@@]45O[C@H]4C(O)=C(C#N)C[C@]35C)[C@H]1CC[C@H]2O`, the result in assay [1] and in assay [2] was inactive. For the same molecule, the Potency in assay [8] is 20.9 µM (active).
As for `CC(C)c1cccc(C(C)C)c1O`, the molecule was called inactive in assay [1], in assay [2], in assay [7], in assay [3] and in assay [4]. Moreover, the Potency result in assay [5], in assay [6] and in assay [8] was “inactive” throughout.
Regarding `CCN(CCO)CCn1c(Cc2ccccc2)nc2c1c(=O)n(C)c(=O)n2C`, the molecule was called inactive in assay [1] and in assay [2].
On to `O=c1c(C2CC(c3ccc(-c4ccc(Br)cc4)cc3)Cc3ccccc32)c(O)sc2ccccc12` (configuration not stated), for which the outcome in assay [1] and in assay [2] was inactive.
Turning to `CCCOC(=O)c1cncn1C(C)c1ccccc1` (configuration not stated), the molecule was classed as inactive in assay [1] and in assay [2].
For the molecule `C=C(C)[C@H]1CN[C@H](C(=O)O)[C@H]1CC(=O)O`, the molecule was called inactive in assay [1], in assay [2], in assay [3] and in assay [4].
As for `CN1CCC(O)(c2ccc(F)cc2)C(C(=O)c2ccc(F)cc2)C1` (configuration not stated), the call in assay [1], in assay [2], in assay [3] and in assay [4] was inactive.
For `O=C1c2ccccc2C(=O)c2ccccc21`, the molecule was called inactive in assay [1], in assay [2], in assay [3] and in assay [4].
In the case of `Nc1ccccc1C(=O)O`, the call in assay [1], in assay [2], in assay [3] and in assay [4] was inactive.
Take `NCCc1ccc(O)cc1`: the outcome in assay [1], in assay [2] and in assay [4] was inactive.
For the molecule `[N-]=[N+]=CC(=O)OC[C@H](N)C(=O)O`, the result in assay [1], in assay [2] and in assay [4] was inactive.
Take `COc1c2c(cc3c1OCO3)CCN(C)C2`: the outcome in assay [1], in assay [2] and in assay [4] was inactive.
Consider `CNC(C)(C)Cc1ccccc1`, for which the call in assay [1], in assay [2], in assay [3] and in assay [4] was inactive.
In the case of `CCCCCCCCCC(=O)O[C@H]1CC[C@H]2[C@@H]3CCC4=CC(=O)CC[C@@H]4[C@H]3CC[C@]12C`, the call in assay [1], in assay [2] and in assay [4] was inactive.
On to `COC(=O)[C@@H](N)CCCN/C(N)=N/[N+](=O)[O-]`, for which the result in assay [1], in assay [2], in assay [3] and in assay [4] was inactive.
`CC(C)c1c(CN(C)C(C)Cc2ccccc2)n(C)n(-c2ccccc2)c1=O` (configuration not stated): the call in assay [1], in assay [2], in assay [3] and in assay [4] was inactive.

(Values after PubChem BioAssay (NCATS).)
